# According to PubChem BioAssay AID2227 (Johns Hopkins Ion Channel Center, 2009):
# In all, about 310,000 compounds went through this assay and about 1,300 (0.42%) were called active.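 The calls were made as follows: active = B-score of calcium response area above 5 SD of library B-scores, with initial fluorescence ratio within 5 SD of library; inactive = the rest.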 The sample as a whole holds a higher share of actives than the screen did.
# Molecular target: Short transient receptor potential channel 4 (Mus musculus) (UniProt Q9QUQ5)
# Sequence (Q9QUQ5 whole entry, looked up): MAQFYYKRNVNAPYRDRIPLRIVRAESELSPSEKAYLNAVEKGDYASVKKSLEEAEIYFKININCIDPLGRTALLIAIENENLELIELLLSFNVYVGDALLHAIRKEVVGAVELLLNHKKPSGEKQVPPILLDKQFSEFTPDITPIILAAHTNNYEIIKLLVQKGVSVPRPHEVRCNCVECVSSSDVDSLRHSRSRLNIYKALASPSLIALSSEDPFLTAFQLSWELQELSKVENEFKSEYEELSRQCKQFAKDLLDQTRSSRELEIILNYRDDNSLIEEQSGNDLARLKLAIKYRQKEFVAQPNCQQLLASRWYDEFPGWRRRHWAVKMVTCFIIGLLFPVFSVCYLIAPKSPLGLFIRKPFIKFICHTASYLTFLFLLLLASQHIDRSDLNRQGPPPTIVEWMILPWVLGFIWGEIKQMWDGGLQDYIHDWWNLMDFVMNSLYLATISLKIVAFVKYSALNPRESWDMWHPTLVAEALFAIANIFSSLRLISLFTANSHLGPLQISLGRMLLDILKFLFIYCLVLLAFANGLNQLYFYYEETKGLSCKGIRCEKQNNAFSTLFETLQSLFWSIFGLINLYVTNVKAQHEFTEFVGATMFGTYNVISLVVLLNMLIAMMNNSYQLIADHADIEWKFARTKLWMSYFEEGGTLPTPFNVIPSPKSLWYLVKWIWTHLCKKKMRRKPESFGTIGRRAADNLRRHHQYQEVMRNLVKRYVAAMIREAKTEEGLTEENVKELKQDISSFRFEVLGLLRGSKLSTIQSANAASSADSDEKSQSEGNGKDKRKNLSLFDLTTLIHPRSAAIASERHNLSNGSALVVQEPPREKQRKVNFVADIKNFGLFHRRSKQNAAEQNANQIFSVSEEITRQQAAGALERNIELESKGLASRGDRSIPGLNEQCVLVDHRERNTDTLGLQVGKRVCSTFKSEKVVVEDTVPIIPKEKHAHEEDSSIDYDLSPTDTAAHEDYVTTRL
# Assay: positive allosteric modulators of TRPC4, primary screen, cell-based, mouse TRPC4beta, HEK293 mu-opioid, Fluo-4 calcium (AID 2227);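 as to B-score: B-score of integrated fluorescence ratio over time as area under calcium response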
# Details: DAMGO EC20, Fluo-4 Ca2+ flux, at 10 µM; active compounds read high
row,Compound,B-score
1,CNC(=O)O/N=C(\N)Cc1csc2ccccc12,inactive
2,O=c1[nH]c(=S)n(C2CC2)c(O)c1/C=N/N1CCOCC1,inactive
3,O=C(Cn1c(=O)n(CC2CS2)c2ccccc21)N1CCCCC1 (stereo not given),inactive
4,COc1ccccc1C1=NCc2nnc(CSC)n2-c2ccc(Cl)cc21,inactive
5,CCN1CCN(Cc2cc(OC)c3c(c2)OCO3)CC1,11 (active)
6,CCOC(=O)C(O)(c1ccc(N)c(OC)c1)C(F)(F)F (stereo not given),inactive
7,Cc1ccc2c(c1)=C/C(=C\c1c(O)[nH]c(=O)[nH]c1=O)C(=O)N=2,inactive
8,Cc1ccc(-c2nc3ccccc3c(=O)n2-c2ccc(Br)cn2)cc1,12 (active)
9,Cc1cc2ccccn2c1C(C[N+](=O)[O-])c1c(F)cccc1Cl (stereo not given),inactive
10,CCN1CC2C3CCC(C)(O3)C2C1 (stereo not given),15 (active)
11,COC(=O)C(O)(c1ccc(NC(=O)c2ccco2)c(OC)c1)C(F)(F)F (stereo not given),12 (active)
12,CN(C)C(=O)Oc1ccc2c(c1)O/C(=C\c1ccccc1)C2=O,inactive
13,O=C(Cc1ccccc1[N+](=O)[O-])N1CCN(Cc2ccc3c(c2)OCO3)CC1,inactive
14,O=c1c2ccccc2nc(-c2ccccc2)n1-c1ccccn1,inactive
15,COC(=O)C1=C(c2cc3ccccc3s2)C[C@@H]2CC[C@H]1N2C(=O)NCCO,inactive
16,CC(=NCc1ccc2c(c1)OCO2)c1c(O)[nH]c(=O)[nH]c1=O,inactive
17,Fc1ccc(N2CCN(Cc3ccc4c(c3)OCO4)CC2)cc1,inactive
18,CCOC(=O)C(O)(c1ccc(NC(=O)c2ccco2)c(OC)c1)C(F)(F)F (stereo not given),inactive
19,Cc1ccc(N(C)C(=O)Oc2cccc3ccc(C)nc23)cc1,inactive
20,O=c1c2ccccc2nc(-c2ccco2)n1-c1ccc(Br)cn1,inactive
